Screening data (PubChem)
The list is not random: actives were taken first. Their share in the collection is about 14%.
FBPA Giardia inh = blocks Giardia fructose-bisphosphate aldolase activity | hit rate 0.71% among 290,000 | purified Giardia FBPA | Potency, µM (highest dose often 59.6 µM), without a hit: top-dose activity, negative = inhibition, most hits filed as inhibitors; also: potency is read from the fitted curve at half-maximal effect; nearly all actives have a fitted effect of over 55% in size
Target sequence (A8B2U2 whole entry, looked up): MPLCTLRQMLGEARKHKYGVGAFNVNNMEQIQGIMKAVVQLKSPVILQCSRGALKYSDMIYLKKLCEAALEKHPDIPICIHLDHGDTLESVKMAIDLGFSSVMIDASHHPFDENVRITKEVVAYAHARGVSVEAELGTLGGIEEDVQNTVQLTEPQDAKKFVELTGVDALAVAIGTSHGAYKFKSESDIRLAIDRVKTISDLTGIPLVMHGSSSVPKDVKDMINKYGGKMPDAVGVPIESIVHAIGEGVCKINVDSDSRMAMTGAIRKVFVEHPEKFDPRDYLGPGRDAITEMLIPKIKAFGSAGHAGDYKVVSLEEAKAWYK
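Giardia FBPA (40 nM reagent) was preincubated 10 min at RT with compound (up to 57.5 uM final), then substrate plus GAPDH/TPI/NAD/arsenate coupling system with diaphorase/resazurin was added; resorufin fluorescence (525/598 nm) was read after 20 min.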
Sm TGR block = S. mansoni TGR enzyme inhibition | Q962Y6 | purified TGR, DTNB reduction, TNB absorbance 405 nm | Potency, µM (titrated, usually from 114 µM), for the others: top-dose activity change, negative = inhibition, most hits filed as inhibitors | hit rate 3% among 360,000 | AID 485364; also: potency is read from the fitted curve at half-maximal effect; nearly all actives have a fitted effect of over 60% in size
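Kinetic colorimetric format: TGR-catalysed, NADPH-driven DTNB reduction monitored via TNB absorbance. Enzyme dispensed at 20 nM; compound exposure 15 min at room temperature before reaction start.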
Pf growth 48h = P. falciparum growth inhibition at 48 hours (one generation); Potency, µM (titrated, usually from 28.7 µM), for the others: at the highest dose activity change, negative = inhibition, most hits filed as inhibitors; P. falciparum luciferase growth in erythrocytes, 48 h; hit rate 5.9% among 310,000; AID 504832; also: potency is read from the fitted curve at half-maximal effect
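Cell-based growth assay: transgenic P. falciparum expressing firefly luciferase, cultured in red cells within RPMI 1640 containing 0.5% w/v Albumax, 24 mM bicarbonate and gentamycin. A drop in luciferase activity indicates inhibition.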
HCMV antiviral = human cytomegalovirus inhibition. HFF cells, HCMV-luciferase reporter, 72 h; active compounds read low. activity change, negative = inhibition, % at 57.5 µM. hit rate 4.5% among 410,000; in the data active = activity change below about -60%; inconclusive = no clear call, values can overlap the other calls; inactive = above about -39%
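Compounds were evaluated in HFFs infected with an HCMV luciferase reporter virus (MOI 1 PFU/cell). Luciferase in lysates collected 72 h post infection served as the replication measure.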
Pf growth 96h = P. falciparum growth inhibition at 96 hour, primary screen for plastid delayed-death inhibitors; P. falciparum luciferase reporter growth, 96 h; Potency, µM (highest dose often 28.7 µM), inactives show at the highest dose activity change, negative = inhibition, usual class: inhibitors; hit rate 6.9% among 320,000; AID 504834; also: potency is read from the fitted curve at half-maximal effect
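Two-generation exposure (96 h) targets delayed-death phenotype. Reporter parasites carrying integrated firefly luciferase, in red cells at 2% hematocrit and 0.05% parasitemia final, kept at 37 C, 5% CO2; luminescence loss indicates inhibition.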
* marks the source's active call; other numbers are inactive results; ? = inconclusive; / = no result shown; [ ] = remark or other dose. Unless noted, calls follow the shape of the dose curve; as a rule, active = well fitted curve in the direction sought with a large enough effect; inconclusive = small, poorly fitted or top-dose-only effect, or another doubt; inactive = no such curve, though single readings can be large; an effect the other way counts as inactive or inconclusive. % is scaled to controls: 0 for no effect and ±100 for the full control effect.

SMILES | FBPA Giardia inh | Sm TGR block | Pf growth 48h | HCMV antiviral | Pf growth 96h
O=C(NCC1(N2CCOCC2)CCCCC1)c1cccc(S(=O)(=O)Nc2ccc(F)cc2)c1 | / | 2% | 10µM* | 29 | ?
C/C(=N\NC(=O)c1cccc(Br)c1)c1ccccn1 | ? | 0% | 0.74µM* | -103* | -6%
CC1CCC(C(C)C)C(OCC(O)CNC(C)c2ccccc2)C1 (centres undefined) | 2% | -1% | ? | -98* | ?
CCOc1cc(O)c(-c2[nH]ncc2-c2nc(C)cs2)cc1CC | -25% | -8% | 15µM* | -15 | ?
CC1(C)CC(=O)C=C(c2ccccc2-c2ccc(S(C)(=O)=O)cc2)C1=O | / | / | / | -18 | /
COc1cc(Nc2cc3c(cn2)nc(Cc2ccccc2)n3C)cc(OC)c1OC | / | / | / | 31 | /
CC(C)C[C@@H](CC(=O)N[C@@H](CCC(=O)O)CC(=O)O)NC(=O)[C@@H]1CCCC[C@H]1NC(=O)C[C@H](CCCN)NC(=O)C[C@H](Cc1ccccc1)NC(=O)[C@@H]1CNCC[C@H]1N | -8% | / | / | / | /
O=C1CC(N2CCCc3ccccc32)C(=O)N1c1ccccc1Cl (centres undefined) | 10% | 20µM* | -21% | 30 | ?
CCOC(=O)N/N=C\c1ccc(-c2cc(Cl)ccc2Cl)o1 | -3% | / | 5.2µM* | ? | 22%
CNC(=O)c1nc(C)n(-c2ccc(Cl)cc2Cl)n1 | 3% | 0% | -13% | -14 | ?
CCC(=O)N1CCCC(C)(C(=O)NS(=O)(=O)c2cccs2)C1 (centres undefined) | / | / | / | -15 | /
CN(C)CCNC(=O)/C(=C/c1ccc(-c2ccc(Cl)cc2Cl)o1)NC(=O)c1ccccc1 | 0% | -14% | 12µM* | ? | 116%
CCOc1ccccc1NC(=O)c1cc(S(=O)(=O)N2CCOCC2)ccc1C | / | 1% | -10% | 0 | 12µM*
Cc1ccc(-c2nn(-c3ccccc3)cc2C=O)o1 | -23% | 13µM* | 176% | 21 | 63%
O=C(CCCCl)Nc1c2c(nn1-c1ccccc1)CSC2 | -8% | -1% | -9% | -6 | 8%
O=C(NCc1ccccc1Cl)c1ccc(CSCc2cccc(F)c2)o1 | / | -2% | / | -23 | /
COc1ccc(OCC(=O)Nc2ncc3c(n2)CC(C)(C)CC3=O)cc1 | -2% | 2% | 9% | 13 | 32%
Oc1cccc2cccnc12 | ? | -24% | ? | / | ?
O=C(CSc1nc2ccccc2s1)Nc1nccs1 | 0% | -17% | 14% | -21 | 100%
COc1ccc(C(C)=O)cc1CSc1ccc(S(=O)(=O)N2CCCCC2)cn1 | / | -9% | ? | -1 | -12%
O=C(c1cn(CCOc2ccc(Cl)cc2)c2ccccc12)C1CCCCC1 | / | 1% | / | -7 | /
CCOC(=O)c1ccc(N2C(=O)c3n[nH]c(C)c3C2c2ccc(OC)cc2)cc1 (centres undefined) | -3% | -1% | ? | 6 | ?
CC(C)CC(NC(=O)/C(=C/c1ccco1)NC(=O)c1ccc(Br)o1)C(=O)O (centres undefined) | -25% | 45µM* | -7% | 68 | 8%
COc1ccc(C2C(C(=O)/C=C/c3ccco3)=C(O)C(=O)N2CCN2CCOCC2)cc1OC (centres undefined) | ? | 11µM* | 4% | -34 | -25%
C=CC[n+]1c(-c2ccc(C)cc2)csc1Nc1ccc(NC(C)=O)cc1 | -22% | 0% | ? | -88* | 0%
CCOC(=O)/C(C#N)=C\c1cc(C)n(-c2ccccc2)c1C | -4% | -3% | 111% | ? | 313%
CCOC(=O)N1CCc2c(sc(NCc3cccs3)c2C(=O)Nc2ccc(OC)cc2OC)C1 | / | ? | / | -91* | /
C=CCNCCCCOc1ccc(OCc2ccccc2)cc1 | ? | / | -12% | -69* | 0%
COc1ccc(OC)c(NC(=O)c2c(NCc3ccc(C)o3)sc3c2CCC(C)C3)c1 (centres undefined) | / | 40µM* | / | -1 | /
O=C(Nc1ccccc1OCc1cc(=O)n2ccccc2n1)c1ccccc1F | / | 3% | / | -5 | /
